This passage reports binding signal results from article PMC9911399, “Two distinct binding modes provide the RNA-binding protein RbFox with extraordinary sequence specificity”.

The labels stand for the following.
T1: RBFOX1 RRM (Homo sapiens, UniProt Q9NWB1 109-208)
T1 sequence: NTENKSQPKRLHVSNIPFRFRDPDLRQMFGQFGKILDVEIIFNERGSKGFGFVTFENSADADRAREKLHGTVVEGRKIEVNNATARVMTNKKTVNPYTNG

B1: CUCAACC (DNA:RNA)
RNA: GGGAGACCGGAAUUCAGAUUGUCCCUCAACCUUAAAUCCCGUCGUAGCCACCA
DNA 1: CAATCTGAATTCCGGTCTCCC
DNA 2: TGGTGGCTACGACGGGATT
B2: GAUGAAG (DNA:RNA)
RNA: B1 RNA with C25G, U26A, C27U, A28G, C30A, C31G
DNA 1: CAATCTGAATTCCGGTCTCCC
DNA 2: TGGTGGCTACGACGGGATT
B3: ACGCGCU (DNA:RNA)
RNA: B1 RNA with C25A, U26C, C27G, A28C, A29G, C31U
DNA 1: CAATCTGAATTCCGGTCTCCC
DNA 2: TGGTGGCTACGACGGGATT
B4: GAGAGCU (DNA:RNA)
RNA: B1 RNA with C25G, U26A, C27G, A29G, C31U
DNA 1: CAATCTGAATTCCGGTCTCCC
DNA 2: TGGTGGCTACGACGGGATT
B5: ACGUGAA (DNA:RNA)
RNA: GGGAGACCGGAAUUCAGAUUGUCCACGUGAAUUAAAUCCCGUCGUAGCCACCA
DNA 1: CAATCTGAATTCCGGTCTCCC
DNA 2: TGGTGGCTACGACGGGATT
B6: CGUCAAG (DNA:RNA)
RNA: B1 RNA with U26G, C27U, A28C, C30A, C31G
DNA 1: CAATCTGAATTCCGGTCTCCC
DNA 2: TGGTGGCTACGACGGGATT
B7: CCUGCAA (DNA:RNA)
RNA: B5 RNA with A25C, G27U, U28G, G29C
DNA 1: CAATCTGAATTCCGGTCTCCC
DNA 2: TGGTGGCTACGACGGGATT
B8: CUGAAUC (DNA:RNA)
RNA: B1 RNA with C27G, C30U
DNA 1: CAATCTGAATTCCGGTCTCCC
DNA 2: TGGTGGCTACGACGGGATT
B9: UGAAUGU (DNA:RNA)
RNA: B1 RNA with C25U, U26G, C27A, A29U, C30G, C31U
DNA 1: CAATCTGAATTCCGGTCTCCC
DNA 2: TGGTGGCTACGACGGGATT
B10: UGAAAUG (DNA:RNA)
RNA: B1 RNA with C25U, U26G, C27A, C30U, C31G
DNA 1: CAATCTGAATTCCGGTCTCCC
DNA 2: TGGTGGCTACGACGGGATT
B11: CUGAAUG (DNA:RNA)
RNA: B1 RNA with C27G, C30U, C31G
DNA 1: CAATCTGAATTCCGGTCTCCC
DNA 2: TGGTGGCTACGACGGGATT
B12: CCCUGAA (DNA:RNA)
RNA: B5 RNA with A25C, G27C
DNA 1: CAATCTGAATTCCGGTCTCCC
DNA 2: TGGTGGCTACGACGGGATT
B13: UGAUUGU (DNA:RNA)
RNA: B5 RNA with A25U, C26G, G27A, G29U, A30G, A31U
DNA 1: CAATCTGAATTCCGGTCTCCC
DNA 2: TGGTGGCTACGACGGGATT
B14: CGCAUAC (DNA:RNA)
RNA: B1 RNA with U26G, A29U, C30A
DNA 1: CAATCTGAATTCCGGTCTCCC
DNA 2: TGGTGGCTACGACGGGATT
B15: AUGCGCC (DNA:RNA)
RNA: B5 RNA with C26U, U28C, A30C, A31C
DNA 1: CAATCTGAATTCCGGTCTCCC
DNA 2: TGGTGGCTACGACGGGATT
B16: AACACCC (DNA:RNA)
RNA: B1 RNA with C25A, U26A, A29C
DNA 1: CAATCTGAATTCCGGTCTCCC
DNA 2: TGGTGGCTACGACGGGATT
B17: AAUUUUC (DNA:RNA)
RNA: B5 RNA with C26A, G27U, G29U, A30U, A31C
DNA 1: CAATCTGAATTCCGGTCTCCC
DNA 2: TGGTGGCTACGACGGGATT
B18: ACAGCCG (DNA:RNA)
RNA: B5 RNA with G27A, U28G, G29C, A30C, A31G
DNA 1: CAATCTGAATTCCGGTCTCCC
DNA 2: TGGTGGCTACGACGGGATT
B19: UGGGCCU (DNA:RNA)
RNA: B5 RNA with A25U, C26G, U28G, G29C, A30C, A31U
DNA 1: CAATCTGAATTCCGGTCTCCC
DNA 2: TGGTGGCTACGACGGGATT
B20: UGGGGCC (DNA:RNA)
RNA: B5 RNA with A25U, C26G, U28G, A30C, A31C
DNA 1: CAATCTGAATTCCGGTCTCCC
DNA 2: TGGTGGCTACGACGGGATT
B21: CUGGGCC (DNA:RNA)
RNA: B1 RNA with C27G, A28G, A29G
DNA 1: CAATCTGAATTCCGGTCTCCC
DNA 2: TGGTGGCTACGACGGGATT
B22: UGGGCCC (DNA:RNA)
RNA: B1 RNA with C25U, U26G, C27G, A28G, A29C
DNA 1: CAATCTGAATTCCGGTCTCCC
DNA 2: TGGTGGCTACGACGGGATT
B23: UGGCCGU (DNA:RNA)
RNA: B5 RNA with A25U, C26G, U28C, G29C, A30G, A31U
DNA 1: CAATCTGAATTCCGGTCTCCC
DNA 2: TGGTGGCTACGACGGGATT
B24: UGGGCCG (DNA:RNA)
RNA: B5 RNA with A25U, C26G, U28G, G29C, A30C, A31G
DNA 1: CAATCTGAATTCCGGTCTCCC
DNA 2: TGGTGGCTACGACGGGATT
B25: GACUUCU (DNA:RNA)
RNA: B1 RNA with C25G, U26A, A28U, A29U, C31U
DNA 1: CAATCTGAATTCCGGTCTCCC
DNA 2: TGGTGGCTACGACGGGATT
B26: UCCAGUC (DNA:RNA)
RNA: B1 RNA with C25U, U26C, A29G, C30U
DNA 1: CAATCTGAATTCCGGTCTCCC
DNA 2: TGGTGGCTACGACGGGATT
B27: UGGCAUC (DNA:RNA)
RNA: B1 RNA with C25U, U26G, C27G, A28C, C30U
DNA 1: CAATCTGAATTCCGGTCTCCC
DNA 2: TGGTGGCTACGACGGGATT
B28: ACCGGCA (DNA:RNA)
RNA: B5 RNA with G27C, U28G, A30C
DNA 1: CAATCTGAATTCCGGTCTCCC
DNA 2: TGGTGGCTACGACGGGATT
B29: UGGCAUG (DNA:RNA)
RNA: B5 RNA with A25U, C26G, U28C, G29A, A30U, A31G
DNA 1: CAATCTGAATTCCGGTCTCCC
DNA 2: TGGTGGCTACGACGGGATT
B30: CGGCAUG (DNA:RNA)
RNA: B1 RNA with U26G, C27G, A28C, C30U, C31G
DNA 1: CAATCTGAATTCCGGTCTCCC
DNA 2: TGGTGGCTACGACGGGATT
B31: UGGCAUA (DNA:RNA)
RNA: B5 RNA with A25U, C26G, U28C, G29A, A30U
DNA 1: CAATCTGAATTCCGGTCTCCC
DNA 2: TGGTGGCTACGACGGGATT
B32: GGCAUGU (DNA:RNA)
RNA: B1 RNA with C25G, U26G, A29U, C30G, C31U
DNA 1: CAATCTGAATTCCGGTCTCCC
DNA 2: TGGTGGCTACGACGGGATT
B33: AUGUCGU (DNA:RNA)
RNA: B5 RNA with C26U, G29C, A30G, A31U
DNA 1: CAATCTGAATTCCGGTCTCCC
DNA 2: TGGTGGCTACGACGGGATT
B34: AGGCAUC (DNA:RNA)
RNA: B5 RNA with C26G, U28C, G29A, A30U, A31C
DNA 1: CAATCTGAATTCCGGTCTCCC
DNA 2: TGGTGGCTACGACGGGATT
B35: AGGCAUA (DNA:RNA)
RNA: B5 RNA with C26G, U28C, G29A, A30U
DNA 1: CAATCTGAATTCCGGTCTCCC
DNA 2: TGGTGGCTACGACGGGATT
B36: GGCAUUG (DNA:RNA)
RNA: B1 RNA with C25G, U26G, A29U, C30U, C31G
DNA 1: CAATCTGAATTCCGGTCTCCC
DNA 2: TGGTGGCTACGACGGGATT
B37: GUCAUGU (DNA:RNA)
RNA: B1 RNA with C25G, A29U, C30G, C31U
DNA 1: CAATCTGAATTCCGGTCTCCC
DNA 2: TGGTGGCTACGACGGGATT
B38: AGGCAUG (DNA:RNA)
RNA: B5 RNA with C26G, U28C, G29A, A30U, A31G
DNA 1: CAATCTGAATTCCGGTCTCCC
DNA 2: TGGTGGCTACGACGGGATT

Positions count from the first letter of the chain named. Over roughly 16,000 sequences, “ka relative to ugcaugu” has its median near 0.0091; the highest 2% begin near 0.032. Only a selection was taken, and the highest values are over-represented in it overall.

The target of this test is T1, RBFOX1 RRM. The test is described as follows: EMSA; HiTS-Eq, 1 nM pool, 10 min; buffer printed only for the single-RNA assays: 10 mM Tris pH 7.5, 150 mM NaCl, 3.4 mM EDTA, 0.001% NP-40, 30 C. To be noted: tags: His6 N-terminal (pET28a); label: 5' 32P. Summed up:
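Purified wild-type or mutant RbFox RRM at increasing concentrations was equilibrated with 1 nM of 5′-radiolabelled RNA carrying 7 randomized nucleotides for 10 min in 50 µL. Unbound RNA was separated by 8% native PAGE and sequenced. Relative association constants came from read-count changes of each RNA species compared with the control reaction, normalised to the cognate motif.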
For orientation: In EMSA bound probe runs differently from free probe, usually more slowly.
Consider B1, for which the binding signal was 0.000946 KA relative to UGCAUGU.
As to B2, the binding signal is 0.0183 KA relative to UGCAUGU.
B3: the binding signal was 0.00889 KA relative to UGCAUGU.
The result for B4 reads 0.016 KA relative to UGCAUGU; that for B5, 0.00505 KA relative to UGCAUGU.
Take B6: the binding signal is 0.0065 KA relative to UGCAUGU.
As for B7, the figure is 0.00899 KA relative to UGCAUGU; as for B8, 0.00905 KA relative to UGCAUGU.
Consider B9, for which the binding signal is 0.0386 KA relative to UGCAUGU.
Consider B10, for which the binding signal is 0.0128 KA relative to UGCAUGU.
With B11, the binding signal was 0.0348 KA relative to UGCAUGU.
As for B12, the figure is 0.00426 KA relative to UGCAUGU; as for B13, 0.0253 KA relative to UGCAUGU; as for B14, 0.0068 KA relative to UGCAUGU.
Turning to B15, the binding signal was 0.0101 KA relative to UGCAUGU.
As for B16, the figure is 0.000265 KA relative to UGCAUGU; as for B17, 0.00788 KA relative to UGCAUGU.
Turning to B18, the binding signal was 0.00101 KA relative to UGCAUGU.
On to B19, for which the binding signal was 0.0237 KA relative to UGCAUGU.
Consider B20, for which the binding signal was 0.0345 KA relative to UGCAUGU.
B21: the binding signal was 0.0274 KA relative to UGCAUGU.
Take B22: the binding signal was 0.0266 KA relative to UGCAUGU.
The result for B23 reads 0.023 KA relative to UGCAUGU.
As for B24, the figure is 0.0335 KA relative to UGCAUGU; as for B25, 0.0118 KA relative to UGCAUGU; as for B26, 0.00851 KA relative to UGCAUGU.
For B27, the binding signal was 0.0211 KA relative to UGCAUGU.
As for B28, the figure is 0.00809 KA relative to UGCAUGU; as for B29, 0.696 KA relative to UGCAUGU.
As for B30, the figure is 0.573 KA relative to UGCAUGU.
For the molecule B31, the binding signal is 0.0137 KA relative to UGCAUGU.
Turning to B32, the binding signal was 0.426 KA relative to UGCAUGU.
For the molecule B33, the binding signal was 0.0142 KA relative to UGCAUGU.
B34: the binding signal is 0.0123 KA relative to UGCAUGU.
B35: the binding signal was 0.00927 KA relative to UGCAUGU.
For B36, the binding signal was 0.0108 KA relative to UGCAUGU.
For B37, the binding signal was 0.0129 KA relative to UGCAUGU.
Regarding B38, the binding signal is 0.662 KA relative to UGCAUGU.
